Abeta rescue – A-beta toxicity reversal in yeast; yeast expressing A-beta42, growth rescue, OD600, 48 h; response scale: 0% DMSO, 100% iron-clioquinol control; Potency, µM (series often up to 46.1 µM), actives largely listed as activators; 410,000 tested, 0.063% active; AID 1347071; further: nearly all actives have a fitted effect of over 55% in size
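Growth rescue measured by 600 nm absorbance after 48 h yeast culture at 30 C with compound. Values normalized between DMSO and an equimolar ferric chloride plus clioquinol control.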
FUS suppressor – suppressors of FUS proteinopathy in yeast. Potency, µM (series often up to 76.6 µM), hits mostly activators. S. cerevisiae FUS-expressing, growth rescue, OD600, 24 h. 390,000 tested, 0.24% active; further: nearly all actives have a fitted effect of over 55% in size
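Yeast FUS proteinopathy model; galactose-induced FUS (2%), starting OD 0.005. Cpds in dilution series, 24hr, 30C, 99% humidity. Abs 600 nm growth. Pos ctrl CP55940 (top 92uM final); neg ctrl DMSO.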
TDP-43 yeast inh – inhibitors of TDP-43 toxicity in yeast | TDP-43 expressing yeast growth rescue, BacTiter-Glo, 24 h | Potency, µM (top dose mostly 46.1 µM), hits mostly activators | 410,000 tested, 1.8% active; further: nearly all actives have a fitted effect of over 50% in size
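Growth rescue of TDP-43-toxic yeast measured as ATP luminescence (BacTiter-Glo). Cells grown to mid-log in raffinose, induced in galactose at OD600=0.02, exposed to compound 24 hr at 30 deg C.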
aSyn yeast inh – alpha-synuclein toxicity inhibition in yeast | Potency, µM (top dose mostly 46.1 µM), actives largely listed as activators | Yeast expressing alpha-synuclein, growth rescue, BacTiter-Glo, 24 h | 370,000 tested, 0.14% active; further: nearly all actives have a fitted effect of over 65% in size
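Screening used galactose-induced yeast with toxic alpha-synuclein levels, exposed to compound for 24 hr at 30 deg C. Cell growth, read with BacTiter-Glo luminescence, gave the measured signal.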
TSG101-PTAP inh – blocks PTAP/TSG101 interaction to inhibit HIV-1 budding. Q99816. Fluorescence polarization, FITC-PTAP peptide / Tsg101 binding. Potency, µM (series often up to 115 µM), actives largely listed as inhibitors. 340,000 tested, under 10 active. AID 493005; active means well fitted inhibition curve with a large enough effect in the main read-out, with a control signal flat, not every such curve was filed as active; inconclusive means small, poorly fitted or top-dose-only effect, or effect the other way, or a change in a side signal; inactive means no such curve, though single readings can be large or run the other way
Target sequence (Q99816 whole entry, looked up): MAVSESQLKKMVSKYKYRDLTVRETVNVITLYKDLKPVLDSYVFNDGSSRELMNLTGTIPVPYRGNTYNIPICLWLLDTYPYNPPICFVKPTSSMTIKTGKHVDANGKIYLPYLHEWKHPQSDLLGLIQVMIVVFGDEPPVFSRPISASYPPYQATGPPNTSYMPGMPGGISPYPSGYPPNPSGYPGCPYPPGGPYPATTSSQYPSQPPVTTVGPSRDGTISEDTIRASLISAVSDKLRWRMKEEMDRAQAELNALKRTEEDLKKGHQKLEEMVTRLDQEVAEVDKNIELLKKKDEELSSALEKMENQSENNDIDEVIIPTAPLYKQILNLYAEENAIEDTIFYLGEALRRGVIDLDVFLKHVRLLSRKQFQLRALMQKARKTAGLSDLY
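Fluorescence anisotropy tracks displacement of a FITC-tagged PTAP peptide (50 nM) from the Tsg101 binding domain (10 uM), following a 20 min room-temperature incubation at pH 7.5.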
A number is an active result; i = inactive; ? = inconclusive; nt = not tested or not shown; [ ] = another dose, or the depositor's remark. Only some compounds are listed: those with a hit (about 2.1% of all), similar ones and a draw of the others. Unless noted, the call rests on the fitted dose curve; in most records, active means well fitted curve in the direction sought with a large enough effect; inconclusive means small, poorly fitted or top-dose-only effect, or another doubt; inactive means no such curve, though single readings can be large; an effect the other way counts as inactive or inconclusive.

SMILES	Abeta rescue	FUS suppressor	TDP-43 yeast inh	aSyn yeast inh	TSG101-PTAP inh
CN(C)Cc1c(C(C)(C)O)[nH]c2ccc(C(F)(F)F)cc12	i	i	i	i	nt
Cc1cccc(NCN2C(=O)C3C4C=CC(C4)C3C2=O)c1 (configuration not stated)	i	i	11µM	i	i
Fc1ccc(CNC(=S)Nc2ccccc2F)cc1	?	i	?	i	i
CCCOc1ccc(CNC(=S)Nc2ccccc2)cc1Cl	11µM	i	?	i	i
c1ccc(-c2nc(-n3ccnc3)nc(-n3ccnc3)n2)cc1	i	i	?	nt	i
CCc1ccc(-c2ccc3nnc(SCC(N)=O)n3n2)cc1	i	i	i	i	i
CC(C)(O)c1[nH]c2ccc(C(F)(F)F)cc2c1C(C)(C)O	?	i	14.1µM	i	i
CCOC(=O)c1[nH]c2c(c1Cc1ccccc1)C(=O)CC(c1ccccc1)C2 (configuration not stated)	i	i	13µM	nt	nt
CCn1c(CN2CCN(C(c3ccccc3)c3ccccc3)CC2)nc2c1c(=O)n(C)c(=O)n2C	i	i	i	i	i
CCN(CC)CCOC(=O)c1ccc(NC(=O)Cn2ncc3c2-c2cc(C)ccc2OC3)cc1	i	i	i	nt	nt
CCN(C(=O)COC(=O)c1c2c(nc3ccccc13)/C(=C/c1ccccc1)CC(C)C2)C1CCS(=O)(=O)C1 (configuration not stated)	i	nt	14µM	i	i
O=c1c(Cl)cc(Cl)nn1-c1ccccc1	i	nt	25µM	i	i
COc1ccc2nc(N(Cc3cccnc3)C(=O)Cc3ccccc3)sc2c1	i	i	32µM	nt	nt
CCOc1ccc2nc(SC3CC(=O)N(c4ccccc4)C3=O)sc2c1 (configuration not stated)	i	i	i	i	i
CCOc1ccccc1NS(=O)(=O)c1cccc2nsnc12	i	i	i	i	i
O=C(CNc1cccc(Cl)c1)NNC(=S)NCc1ccccc1	i	i	i	i	i
Cc1ccc(C(=O)NC(=S)/C=C2\N(C)c3ccccc3C2(C)C)cc1	i	i	i	i	i
O=C(NC(=S)Nc1ccccc1N1CCCCC1)c1ccccc1	i	i	11µM	i	i
Cn1c(NC(=O)c2ccc(F)cc2)nc2ccccc21	i	i	28µM	i	i
CC(C)N(Cc1nc(-c2ccccc2)no1)S(=O)(=O)c1ccccc1	i	i	?	i	i
CN(C)c1nc(OCCNC(=O)COc2ccc(Cl)cc2Cl)nc(N(C)C)n1	i	i	14µM	i	i
O=C(N/N=C/C1C(c2ccccc2)C1(Cl)Cl)c1cccc(Cl)c1 (configuration not stated)	i	5.6µM	i	i	i
O/N=C(\c1ccc(Cl)cc1)c1ncc(C(F)(F)F)cc1Cl	i	i	12.6µM	i	i
C=C(C)Cn1c(=S)[nH]c2ccccc2c1=O	i	i	13µM	i	i
CN(C)c1ccc(C2C=Cc3ccccc32)c2ccccc12 (configuration not stated)	nt	nt	nt	i	nt
SMILES	Abeta rescue	FUS suppressor	TDP-43 yeast inh	aSyn yeast inh	TSG101-PTAP inh
Cc1nc(N2CCCC2)c2c(C(=O)Nc3cccc(C)c3C)c(C)oc2n1	i	i	i	nt	nt
Cc1c(C(=O)N2CCN(Cc3nccn3C)CC2)oc2c(F)cccc12	i	i	?	i	nt
COc1ccc(NC(=O)C2Cc3c(-c4ccccc4Oc4ccccc4)ccnc3O2)cn1 (configuration not stated)	i	?	?	i	nt
CN1CCN(C(=O)/C=C/c2ccc([N+](=O)[O-])o2)CC1	i	i	i	i	i
Cc1ccc(Cl)cc1N(C)C(=O)c1sc2nc3n(c(=O)c2c1C)CCCC3	i	i	20µM	nt	nt
Cc1ccc2onc(CC(=O)N3CCN(c4ccccc4)CC3)c2c1	i	i	?	nt	nt
CCOC(=O)[C@]12CCCC=C1N(CCC1=CCCCC1)C(=O)[C@H](CC(=O)NCc1ccccc1)C2	?	?	22µM	i	nt
Cc1ccc(NC(=O)C2COc3ccccc3O2)c(C)c1 (configuration not stated)	i	i	11µM	i	i
CCN1C(=O)[C@H]2[C@@H](c3ccc(C)cc3)N[C@]3(CCCN(Cc4ccc(Cl)cc4)C3=O)[C@H]2C1=O	i	i	i	i	nt
CCOc1ccc(Sc2cc(C(=O)NC(C)c3ccccc3)c3ccccc3n2)cc1 (configuration not stated)	i	i	i	nt	nt
COC(=O)C[C@@H]1C=C[C@H](NC(=O)c2ccccc2)[C@@H](CO)O1	i	i	i	i	nt

Source: PubChem (National Center for Advancing Translational Sciences (NCATS))
